The source made the active and inactive calls. How the source made its calls: active means hit-call score of the fitted dose curve at least 0.9, where 1 is the maximum; inactive means score below 0.9.

Assay [1] is described as follows: CEETOX_H295R_DOC: CeeTox H295R High-throughput Steroidogenesis Assay for DOC (AID 2283439). The following applies: actives raise or lower the signal. The gist of the method:
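H295R, fsk 10 uM ×48 h pre, cmpd ×48 h (0.1% DMSO). Media → MTBE extr. → LC-MS/MS, DOC. Bidirectional fit vs DMSO; MTT viability same wells, re-test diluted if <70%.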

Assay [2] in a line: CEETOX_H295R_ESTRADIOL: CeeTox H295R High-throughput Steroidogenesis Assay for Estradiol (AID 2283440).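 Further: estradiol secreted into medium quantified by LC-MS/MS after dansyl derivatisation.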 The conditions noted are these: actives raise or lower the signal. The gist of the method: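 Following OECD 456 with minor changes, H295R cells received 10 uM forskolin for 48 h and then test chemical for 48 h. Hormone output was read by HPLC-MS/MS, with cytotoxic concentrations diluted until MTT viability reached ≥70%.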

Assay [3] in a line: CEETOX_H295R_ESTRONE: CeeTox H295R High-throughput Steroidogenesis Assay for Estrone (AID 2283441).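 Further: human adrenal H295R cells prestimulated with forskolin for two days; estrone secreted into medium measured by LC-MS/MS after dansyl derivatization.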 The following applies: actives raise or lower the signal. In a few lines:
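Forskolin-stimulated H295R cells are treated 48 h with chemical, and estrone in the medium is measured by LC-MS/MS. Activity is fitted in both directions relative to DMSO controls, with chemicals diluted until MTT viability reaches at least 70%.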

Assay [4] in a line: CEETOX_H295R_PROG: CeeTox H295R High-throughput Steroidogenesis Assay for Progesterone (PROG) (AID 2283442). The conditions noted are these: actives raise or lower the signal. In a few lines: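 Adrenal H295R line, forskolin-stimulated (10 uM, 48 h) before dosing. 48 h exposure, 0.1% DMSO vehicle. Secreted progesterone by reverse-phase HPLC with ESI+ MS/MS quantification; DMSO-normalised bidirectional curve fit.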

Read-out in assay [5]: Tumor necrosis factor receptor superfamily member 6 (Homo sapiens) (UniProt P25445)
Briefly: LTEA_HepaRG_FAS: Life Technologies and Expression Analysis (LTEA) Assay for Fas cell surface death receptor (FAS) using HepaRG (AID 2283447). The conditions noted are these: mRNA level, 48 h; actives raise or lower the signal. The gist of the method: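 Differentiated HepaRG cells in serum-free induction medium were exposed 48 h to 8 half-log concentrations up to 100 uM in 0.5% DMSO, in duplicate. FAS mRNA was measured by qRT-PCR normalised to ACTB, GAPDH and POLR2A; bidirectional fit versus DMSO.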

Read-out in assay [6]: Fatty acid synthase (Homo sapiens) (UniProt P49327)
Briefly: LTEA_HepaRG_FASN: Life Technologies and Expression Analysis (LTEA) Assay for Fatty Acid Synthase (FASN) using HepaRG (AID 2283448). The conditions noted are these: mRNA level, 48 h; actives raise or lower the signal. In a few lines: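 In human HepaRG cultures, 48 h chemical exposure (up to 100 uM, 0.5% DMSO) preceded TaqMan qRT-PCR of FASN.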

Read-out in assay [7]: Cyclin D2 (CCND2), CCND2 (gene 894)
Briefly: LTEA_HepaRG_CCND2: Life Technologies and Expression Analysis (LTEA) Assay for Cyclin D2 (CCND2) using HepaRG (AID 2283449).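 Further: CCND2 transcript measured by TaqMan qRT-PCR and normalised to three housekeeping genes.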 The conditions noted are these: mRNA level, 48 h; actives raise or lower the signal. In a few lines: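 HepaRG, 48 h dosing, 8-pt half-log curve from 100 uM, 0.5% DMSO; duplicate wells. Readout: CCND2 transcript by microfluidic qRT-PCR, housekeeping-normalised; bidirectional fit vs DMSO baseline.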

Read-out in assay [8]: Cyclin Dependent Kinase Inhibitor 1A (CDKN1A), CDKN1A (gene 1026)
Briefly: LTEA_HepaRG_CDKN1A: Life Technologies and Expression Analysis (LTEA) Assay for Cyclin Dependent Kinase Inhibitor 1A (CDKN1A) using HepaRG (AID 2283450). The conditions noted are these: mRNA level, 48 h; actives raise or lower the signal. In a few lines: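 Cryopreserved HepaRG cells were plated and cultured 48 h, then switched to serum-free induction medium. Chemicals (eight half-log concentrations, top 100 uM, 0.5% DMSO) were applied for 48 h. Lysates underwent qRT-PCR for CDKN1A with housekeeping normalization.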

Read-out in assay [9]: Cyclin D1 (CCND1), CCND1 (gene 595)
Briefly: LTEA_HepaRG_CCND1: Life Technologies and Expression Analysis (LTEA) Assay for Cyclin D1 (CCND1) using HepaRG (AID 2283451).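 On AC50: TaqMan qRT-PCR transcript level normalised to ACTB GAPDH and POLR2A housekeeping genes.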 The following applies: mRNA level, 48 h; actives raise or lower the signal. The gist of the method:
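Human liver HepaRG line; 48 h dosing, 8 conc. ≤100 uM, 0.5% DMSO; TaqMan qRT-PCR mRNA, 3 housekeeping genes; bidirectional curve fit vs DMSO.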

Read-out in assay [10]: catalase (CAT), CAT (gene 847)
Briefly: LTEA_HepaRG_CAT: Life Technologies and Expression Analysis (LTEA) Assay for catalase (CAT) using HepaRG (AID 2283452). The conditions noted are these: mRNA level, 48 h; actives raise or lower the signal. The gist of the method: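 HepaRG cells in serum-free induction medium, 0.5% DMSO vehicle, exposed 48 h in duplicate over 8 half-log concentrations from 100 uM. CAT mRNA measured by qRT-PCR, normalized to ACTB, GAPDH, POLR2A; bidirectional fit versus DMSO.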

Read-out in assay [11]: flavin-containing dimethylaniline monooxygenases 3 (FMO3), FMO3 (gene 2328)
Briefly: LTEA_HepaRG_FMO3: Life Technologies and Expression Analysis (LTEA) Assay for flavin-containing dimethylaniline monooxygenases 3 (FMO3) using HepaRG (AID 2283453). The following applies: mRNA level, 48 h; actives raise or lower the signal. In a few lines:
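Eight-point concentration-response in serum-free HepaRG cultures (top 100 uM, 0.5% DMSO, 48 h). Read-out: FMO3 mRNA level normalized to three endogenous control genes, fitted bidirectionally versus vehicle.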

Read-out in assay [12]: Cytochrome P450 (CYP1A1), CYP1A1 (gene 1543)
Briefly: LTEA_HepaRG_CYP1A1: Life Technologies and Expression Analysis (LTEA) Assay for Cytochrome P450 (CYP1A1) using HepaRG (AID 2283454). The following applies: mRNA level, 48 h; actives raise or lower the signal. The gist of the method: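 Induction of CYP1A1 mRNA in a human hepatic cell line was measured 48 h after dosing, with 1 mM phenobarbital as induction positive control and 0.5% DMSO vehicle as baseline for bidirectional curve fitting.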

Read-out in assay [13]: CFLAR gene, CFLAR (gene 8837)
Briefly: LTEA_HepaRG_CFLAR: Life Technologies and Expression Analysis (LTEA) Assay for CFLAR gene using HepaRG (AID 2283455). The following applies: mRNA level, 48 h; actives raise or lower the signal. The gist of the method:
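qRT-PCR read-out (Fluidigm/TaqMan) of CFLAR mRNA, normalized to three housekeeping genes, in differentiated human HepaRG cells after 48 h chemical exposure; 8-point half-log series from 100 uM in 0.5% DMSO; bidirectional curve fitting versus DMSO.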

Read-out in assay [14]: Forkhead box O1 (FOXO1), FOXO1 (gene 2308)
Briefly: LTEA_HepaRG_FOXO1: Life Technologies and Expression Analysis (LTEA) Assay for Forkhead box O1 (FOXO1) using HepaRG (AID 2283456). The following applies: mRNA level, 48 h; actives raise or lower the signal. The gist of the method: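 HepaRG, 48 h exposure, 8-pt half-log series from 100 uM in 0.5% DMSO, duplicates; Fluidigm qRT-PCR mRNA, housekeeping-normalised; bidirectional fit vs DMSO baseline.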

Read-out in assay [15]: growth arrest and DNA damage 45 (GADD45A), GADD45A (gene 1647)
Briefly: LTEA_HepaRG_GADD45A: Life Technologies and Expression Analysis (LTEA) Assay for growth arrest and DNA damage 45 (GADD45A) using HepaRG (AID 2283458). The following applies: mRNA level, 48 h; actives raise or lower the signal. In a few lines:
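Eight-point concentration-response in HepaRG cells: 48 h chemical exposure, 0.5% DMSO vehicle, top dose 100 uM. Normalized qRT-PCR mRNA readout with bidirectional fitting relative to DMSO.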

Read-out in assay [16]: Forkhead box O3 (FOXO3), FOXO3 (gene 2309)
Briefly: LTEA_HepaRG_FOXO3: Life Technologies and Expression Analysis (LTEA) Assay for Forkhead box O3 (FOXO3) using HepaRG (AID 2283459). The following applies: mRNA level, 48 h; actives raise or lower the signal. The gist of the method:
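qRT-PCR readout of FOXO3 transcript, normalized to three housekeeping genes (ACTB, GAPDH, POLR2A); gain or loss fitted against 0.5% DMSO vehicle. HepaRG cells, 48 h chemical exposure, 8-point half-log series, top 100 uM.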

Read-out in assay [17]: growth arrest and DNA damage 45 (GADD45B), GADD45B (gene 4616)
Briefly: LTEA_HepaRG_GADD45B: Life Technologies and Expression Analysis (LTEA) Assay for growth arrest and DNA damage 45 (GADD45B) using HepaRG (AID 2283461). The conditions noted are these: mRNA level, 48 h; actives raise or lower the signal. The gist of the method:
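Values are bidirectional concentration-response fits against 0.5% DMSO controls. Underlying data: qRT-PCR mRNA levels in human HepaRG liver cells treated 48 h in serum-free induction medium, eight concentrations topping at 100 uM.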

Read-out in assay [18]: ABC Transporter (ABCC3), ABCC3 (gene 8714)
Briefly: LTEA_HepaRG_ABCC3: Life Technologies and Expression Analysis (LTEA) Assay for ABC Transporter (ABCC3) using HepaRG (AID 2283462). The following applies: mRNA level, 48 h; actives raise or lower the signal. The gist of the method:
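Differentiated HepaRG liver cells receive test chemicals at eight concentrations (max 100 uM) for 48 h. Expression of ABCC3 is quantified by qRT-PCR against ACTB, GAPDH and POLR2A, and activity is fitted in both directions against the DMSO control.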

Read-out in assay [19]: ABC Transporter (ABCB1), ABCB1 (gene 5243)
Briefly: LTEA_HepaRG_ABCB1: Life Technologies and Expression Analysis (LTEA) Assay for ABC Transporter (ABCB1) using HepaRG (AID 2283460). The following applies: mRNA level, 48 h; actives raise or lower the signal. In a few lines:
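HepaRG, 48 h exposure, 8-pt half-log series from 100 uM, 0.5% DMSO vehicle, duplicates. Readout: ABCB1 transcript by Fluidigm TaqMan qRT-PCR, housekeeping-normalized; bidirectional curve fit vs DMSO baseline.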

Assay [20] is described as follows: CEETOX_H295R_TESTO: CeeTox H295R High-throughput Steroidogenesis Assay for Testosterone (TESTO) (AID 2283457). The following applies: actives raise or lower the signal. In a few lines: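 Testosterone synthesis is assessed in human adrenocortical H295R cells after 48 h of chemical exposure, using HPLC-MS/MS of extracted medium. Activity is fitted in both directions against DMSO control.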

Chain of Fatty acid synthase (Homo sapiens) (P49327 whole entry, looked up): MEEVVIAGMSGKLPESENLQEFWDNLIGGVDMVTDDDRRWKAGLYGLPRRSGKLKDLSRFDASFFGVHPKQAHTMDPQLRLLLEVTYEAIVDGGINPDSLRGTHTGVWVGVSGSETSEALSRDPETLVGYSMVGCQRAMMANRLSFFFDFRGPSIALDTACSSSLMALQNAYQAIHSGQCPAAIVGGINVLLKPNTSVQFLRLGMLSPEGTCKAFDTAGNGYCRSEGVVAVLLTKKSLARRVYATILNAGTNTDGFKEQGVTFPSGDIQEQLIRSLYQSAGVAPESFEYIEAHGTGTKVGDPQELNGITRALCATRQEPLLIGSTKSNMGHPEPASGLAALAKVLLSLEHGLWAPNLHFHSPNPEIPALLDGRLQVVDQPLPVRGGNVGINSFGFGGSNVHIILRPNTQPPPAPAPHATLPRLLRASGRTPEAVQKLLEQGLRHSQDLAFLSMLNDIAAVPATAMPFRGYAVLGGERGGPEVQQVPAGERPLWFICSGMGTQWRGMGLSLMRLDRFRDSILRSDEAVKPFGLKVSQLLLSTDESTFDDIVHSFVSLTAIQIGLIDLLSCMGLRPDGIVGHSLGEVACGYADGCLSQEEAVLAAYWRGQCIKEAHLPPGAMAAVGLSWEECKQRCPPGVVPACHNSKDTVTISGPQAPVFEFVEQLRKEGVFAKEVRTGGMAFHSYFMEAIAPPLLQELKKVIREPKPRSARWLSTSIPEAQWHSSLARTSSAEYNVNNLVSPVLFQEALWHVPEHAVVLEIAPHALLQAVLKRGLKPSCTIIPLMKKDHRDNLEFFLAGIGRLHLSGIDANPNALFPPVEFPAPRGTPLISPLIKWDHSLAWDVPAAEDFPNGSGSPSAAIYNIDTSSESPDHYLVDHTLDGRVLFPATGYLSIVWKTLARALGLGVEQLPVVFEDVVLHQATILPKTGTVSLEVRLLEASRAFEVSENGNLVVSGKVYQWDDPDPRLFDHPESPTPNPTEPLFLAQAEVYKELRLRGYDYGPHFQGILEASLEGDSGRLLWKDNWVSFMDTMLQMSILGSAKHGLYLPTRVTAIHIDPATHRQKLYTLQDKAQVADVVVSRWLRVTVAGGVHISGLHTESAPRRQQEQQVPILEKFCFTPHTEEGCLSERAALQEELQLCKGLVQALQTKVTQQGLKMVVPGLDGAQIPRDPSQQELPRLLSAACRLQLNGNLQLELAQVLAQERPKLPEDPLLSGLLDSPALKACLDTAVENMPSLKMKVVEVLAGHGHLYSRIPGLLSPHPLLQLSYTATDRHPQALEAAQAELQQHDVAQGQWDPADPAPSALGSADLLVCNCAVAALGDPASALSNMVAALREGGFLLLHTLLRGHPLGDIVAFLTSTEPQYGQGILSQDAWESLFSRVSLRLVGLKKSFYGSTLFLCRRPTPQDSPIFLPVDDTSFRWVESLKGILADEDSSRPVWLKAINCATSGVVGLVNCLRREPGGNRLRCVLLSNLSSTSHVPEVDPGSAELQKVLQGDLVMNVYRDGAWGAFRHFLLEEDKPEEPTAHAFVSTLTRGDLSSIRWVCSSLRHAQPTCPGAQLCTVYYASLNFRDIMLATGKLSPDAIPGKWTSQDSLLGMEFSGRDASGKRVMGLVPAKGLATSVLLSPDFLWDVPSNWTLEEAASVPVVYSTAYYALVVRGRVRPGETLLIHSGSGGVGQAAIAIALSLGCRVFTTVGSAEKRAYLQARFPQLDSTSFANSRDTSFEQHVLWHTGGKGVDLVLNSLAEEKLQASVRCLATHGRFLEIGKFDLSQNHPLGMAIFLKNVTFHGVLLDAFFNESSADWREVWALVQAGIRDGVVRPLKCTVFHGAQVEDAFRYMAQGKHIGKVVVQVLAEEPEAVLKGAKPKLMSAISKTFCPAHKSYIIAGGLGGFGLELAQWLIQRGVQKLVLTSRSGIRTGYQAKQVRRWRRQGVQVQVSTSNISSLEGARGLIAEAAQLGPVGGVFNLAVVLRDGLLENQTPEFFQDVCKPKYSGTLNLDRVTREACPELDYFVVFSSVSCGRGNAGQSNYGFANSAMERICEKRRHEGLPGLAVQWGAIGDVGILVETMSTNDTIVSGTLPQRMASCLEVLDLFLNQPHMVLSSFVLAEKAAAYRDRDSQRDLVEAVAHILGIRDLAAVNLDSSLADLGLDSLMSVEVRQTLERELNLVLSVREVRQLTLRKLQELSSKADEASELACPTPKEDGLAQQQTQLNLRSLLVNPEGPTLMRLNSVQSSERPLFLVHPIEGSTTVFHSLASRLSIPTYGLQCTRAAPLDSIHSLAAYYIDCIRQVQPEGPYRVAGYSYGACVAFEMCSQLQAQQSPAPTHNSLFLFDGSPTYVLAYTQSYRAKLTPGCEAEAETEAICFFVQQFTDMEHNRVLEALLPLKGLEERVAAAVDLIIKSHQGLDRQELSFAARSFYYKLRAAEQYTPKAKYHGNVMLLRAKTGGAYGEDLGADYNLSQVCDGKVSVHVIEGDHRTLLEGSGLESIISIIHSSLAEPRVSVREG

The AC50 is the concentration at which the activity in the assay is half-maximal. As to `CC[C@H]1CC[C@H](NCc2cc3c(cc2OC)[C@H]2C[C@H]2C(=O)N3C)[C@H](c2ccccc2)N1`, the result in [1], in [4], in [5], in [7], in assay [8] and in [9] was inactive. The result in assay [10], in assay [11], in assay [13], in assay [14], in [15] and in [16] was inactive. In addition, the compound was called inactive in assay [17] and in [18]. In addition, the AC50 in [2] is 6.19 µM (active); in assay [3] it was 7.37 µM (active); in [6], 57.7 µM (active); in [12], 37.6 µM (active).

With `COc1ccc(-n2nc(C(F)F)cc2-c2ccc(S(C)=O)cc2)cc1` (stereo not given), the result in [1], in assay [4], in assay [5], in [6], in assay [7] and in assay [8] was inactive. In addition, the call in [9], in assay [10], in [11], in assay [13], in assay [14] and in assay [15] was inactive. Besides, the compound was called inactive in [16], in [19], in [17] and in assay [18].

In the case of `Fc1ccccc1[C@@H](F)COC1CCC(Nc2ncnc3[nH]ncc23)CC1` (stereo not given in full), the outcome in assay [1], in [4], in assay [5], in assay [7], in assay [13] and in assay [20] was inactive. Also, the compound was called inactive in [15], in assay [16] and in [18]. In addition, the AC50 in assay [6] is 50 µM (active); in [8] it was 31.8 µM (active); in [9] it was 86.4 µM (active); in assay [10], 37.3 µM (active); in [11] it was 31.9 µM (active); in assay [14], 82.1 µM (active). In assay [17], the AC50 was 81.7 µM (active).

For the origin of these results see PubChem BioAssay (EPA / NIEHS).
